Where “and” joins values, the source holds several entries; their conditions need not be identical. Equal values may be shown once. Records with an inconclusive call do not appear. Entries that show only a call come without a potency. Unmarked numbers belong to inactive results. Calls of active or inactive are those of the source. The call rests on the fitted dose curve; in most records, active means well fitted curve in the direction sought with a large enough effect; inconclusive means small, poorly fitted or top-dose-only effect, or another doubt; inactive means no such curve, though single readings can be large; an effect the other way counts as inactive or inconclusive. Square brackets hold non-standard residues; d marks the D form. Peptide text beside a SMILES is read from it. Hyp = O=C(O)[CH]1C[CH](O)CN1; Phe(ol) = N[CH](CO)Cc1ccccc1; Iva = CC[C](C)(N)C(=O)O; Aib = CC(C)(N)C(=O)O
Columns and labels:
[1] = target: Cellular tumor antigen p53 (Homo sapiens) (UniProt P04637); test: Primary qHTS for small molecule compounds that upregulate eGFP-tagged delta133p53alpha (in N-terminal) cells. (AID 2060322); conditions: NCI-H358 eGFP-delta133p53alpha fluorescence, 24 h; activation: stronger effect = higher value; further: nearly all actives have a fitted effect of over 75% in size; further: potency means the concentration at half of the fitted maximal effect; on activation: series mostly up to about 56 µM
Cellular tumor antigen p53 (Homo sapiens), sequence (P04637 whole entry, looked up): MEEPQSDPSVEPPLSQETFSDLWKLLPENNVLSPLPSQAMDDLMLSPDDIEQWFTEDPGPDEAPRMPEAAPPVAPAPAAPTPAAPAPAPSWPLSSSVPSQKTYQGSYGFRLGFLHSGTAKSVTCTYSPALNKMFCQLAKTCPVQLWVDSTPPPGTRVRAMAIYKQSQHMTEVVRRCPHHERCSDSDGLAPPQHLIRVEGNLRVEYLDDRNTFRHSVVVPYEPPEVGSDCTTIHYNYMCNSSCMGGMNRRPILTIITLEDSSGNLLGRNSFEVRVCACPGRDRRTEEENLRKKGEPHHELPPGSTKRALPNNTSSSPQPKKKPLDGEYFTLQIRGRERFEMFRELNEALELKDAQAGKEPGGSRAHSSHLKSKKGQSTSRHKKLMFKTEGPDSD
Summary of the method: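 NCI-H358 cells pre-induced 24 h with 10 ng/ml doxycycline to express N-terminal eGFP-delta133p53alpha, then dosed 24 h at 37C without doxycycline; fixed, Hoechst-stained, GFP intensity by laser scanning cytometry, normalized to DMSO (0%) and 57.5 uM 5-azacytidine (100%).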

[2] = target: Aldehyde dehydrogenase, mitochondrial (Homo sapiens) (UniProt P05091); test: qHTS for Inhibitors of the Aldehyde Dehydrogenase Family (ALDH2) Primary screen (AID 2061308); further: nearly all actives have a fitted effect of over 55% in size
[3] = target: Retinaldehyde dehydrogenase 3 (Homo sapiens) (UniProt P47895); test: qHTS for Inhibitors of the Aldehyde Dehydrogenase Family (ALDH1A3) Primary screen (AID 2061315)

CCC(C)(NC(=O)C(CCC(N)=O)NC(=O)C1CC(O)CN1C(=O)C(C)(C)NC(=O)C(C)(C)NC(=O)C(CC(C)C)NC(=O)CNC(=O)C(NC(=O)C(C)(C)NC(=O)C(C)(C)NC(=O)C(C)(C)NC(=O)C(Cc1ccccc1)NC(C)=O)C(C)C)C(=O)N1CC(O)CC1C(=O)NC(C)(C)C(=O)NC(CO)Cc1ccccc1 (centres undefined) (Ac-F[Aib][Aib][Aib]VGL[Aib][Aib][Hyp]Q[Iva][Hyp][Aib][Phe(ol)]; configuration not given here)
activation [1]: 23.7%
activity change, negative = inhibition [2]: -9.83% [at 11.2 µM]
activity change, negative = inhibition [3]: 11.2% [at 11.2 µM]

C[C@@H]1O[C@@H](O[C@H]2[C@H](O[C@H]3[C@H](O[C@H]4CC[C@@]5(C)C(CC[C@]6(C)C5CC=C5[C@@H]7CC(C)(C)C[C@@H](O)[C@]7(C)CC[C@]56C)[C@@]4(C)CO)O[C@H](C(=O)O)[C@@H](O)[C@@H]3O)O[C@H](C(=O)O)[C@H](O)[C@@H]2O)[C@H](O)[C@H](O)[C@H]1O (some centres undefined)
activation [1]: 6.87%
Potency [2]: inactive
Potency [3]: inactive

CC1OC(OC2C(C)OC(OC3C(OC(=O)C45CCC(C)(C)CC4C4=CCC6C7(C)CCC(OC8OC(C(=O)O)C(O)C(O)C8OC8OC(CO)C(O)C(OC9OC(C)C(O)C(O)C9O)C8O)C(C)(CO)C7CCC6(C)C4(C)CC5)OC(CO)C(O)C3O)C(O)C2O)C(O)C(O)C1O (centres undefined)
activation [1]: 13.4%
activity change, negative = inhibition [2]: -1.8% [at 11.2 µM]
activity change, negative = inhibition [3]: -5.04% [at 11.2 µM]

N#Cc1c[nH]c2c(C(=O)N3CCN(CCc4ccc(F)cc4)CC3)cccc12
activation [1]: -18.8%
Potency [2]: inactive
Potency [3]: inactive

O=C(NC1CCC1)c1ccc(C#Cc2cccc(F)c2)nc1
activation [1]: 21.4%
Potency [2]: inactive
Potency [3]: inactive

C=C[C@H]1[C@H](O[C@@H]2O[C@H](CO)[C@@H](O)[C@H](O)[C@H]2O)OC=C2C(=O)OCC[C@]21O
activation [1]: -8.04%
Potency [2]: inactive
Potency [3]: inactive

C=CC(C)(O)CC/C=C(\C)C(=O)OC1C(O)C(CO)OC(OC(=O)C23CCC(C)(C)CC2C2=CCC4C5(C)CCC(OC6OC(COC7OCC(OC(C)=O)C(O)C7OC7OC(COC(C)=O)C(O)C(O)C7OC(C)=O)C(O)C(O)C6OC6OCC(O)C(O)C6O)C(C)(C)C5CCC4(C)C2(C)C(O)C3O)C1OC1OCC(OC2OCC(O)C(OC3OCC(O)C(O)C3O)C2O)C(O)C1O (centres undefined)
activation [1]: -12.2%
activity change, negative = inhibition [2]: 11.4% [at 11.2 µM]
activity change, negative = inhibition [3]: 12.6% [at 11.2 µM]

COc1c2ccoc2cc2oc(CO[C@@H]3O[C@H](CO)[C@@H](O)[C@H](O)[C@H]3O)cc(=O)c12
activation [1]: -23.2%
Potency [2]: inactive
Potency [3]: inactive

COc1c(C)c(OCC=C(C)C)cc2c1COC2=O
activation [1]: -0.763%
Potency [2]: inactive
Potency [3]: inactive

CC1(C(=O)O)CCCC2(C)C3CCC4CC3(CCC12)CC4=O (centres undefined)
activation [1]: 16.1%
Potency [2]: inactive
Potency [3]: inactive

CC(=O)OC1C(O)C2C(C)C3=CC(=O)OC3(O)CC2C2(C)CCCC(C)(CO)C12 (centres undefined)
activation [1]: 9.16%
Potency [2]: inactive
Potency [3]: inactive

C=CC1(C)C=C2C(=O)OC(=O)C3=C(CCCC3(C)C)C2(O)CC1 (centres undefined)
activation [1]: -22.9%
Potency [2]: inactive
Potency [3]: inactive

C/C=C/C=C/C=C/C(=O)O[C@@H]1C=C(CO)C(O)(C(=O)OC)[C@@]2(C)CCCC(C)(C)C12 (some centres undefined)
activation [1]: -10.7%
Potency [2]: inactive
Potency [3]: inactive

CC(C)=CC1C[C@](C)(O)[C@@H]2[C@H]3CCC4[C@@]5(C)CC[C@H](O[C@@H]6OC[C@H](O)[C@H](O[C@@H]7O[C@H](CO[C@@H]8O[C@H](CO)[C@@H](O)[C@H](O)[C@H]8O)[C@@H](O)[C@H](O)[C@H]7O)[C@H]6O[C@@H]6O[C@@H](C)[C@H](O)[C@@H](O)[C@H]6O)C(C)(C)[C@@H]5CC[C@@]4(C)[C@@]34CO[C@@]2(C4)O1 (some centres undefined)
activation [1]: -4.46%
Potency [2]: inactive
Potency [3]: inactive

CC(/C=C/C1=CC2=CC(=O)C(C)(O)C(O)C2=CO1)=C\C(C)CCO (centres undefined)
activation [1]: 7.63%
Potency [2]: inactive
Potency [3]: inactive

Cc1occc(=O)c1O[C@@H]1O[C@H](COC(=O)CC(C)(O)CC(=O)O)[C@@H](O)[C@H](O)[C@H]1O (some centres undefined)
activation [1]: -11.6%
Potency [2]: inactive
Potency [3]: inactive

CCC(C)(OC(C)=O)C(=O)O[C@H]1[C@H](OC(C)=O)[C@]2(CO)[C@H](O)[C@H](O)[C@]3(C)C(=CCC4[C@@]5(C)CC[C@H](O[C@@H]6O[C@H](C(=O)O)[C@@H](O)[C@H](O[C@@H]7OC[C@H](O)[C@H](O[C@@H]8OC[C@H](O)[C@H](O)[C@H]8O)[C@H]7O)[C@H]6O[C@@H]6O[C@H](CO)[C@@H](O)[C@H](O)[C@H]6O)C(C)(C)C5CC[C@]43C)[C@@H]2CC1(C)C (some centres undefined)
Potency [1]: 3.2 µM (active)
activity change, negative = inhibition [2]: -13.5% [at 11.2 µM]
activity change, negative = inhibition [3]: 11.4% [at 11.2 µM]

CC(=O)C1CCC(=O)N1Cc1ccccc1 (centres undefined)
activation [1]: -13.7%
Potency [2]: inactive
Potency [3]: inactive

C=C1CCC[C@]2(C)CC[C@@H](C(=C)C(=O)O)[C@H](O)[C@@H]12
activation [1]: -7.63%
Potency [2]: inactive
Potency [3]: inactive

COC1C(O)C(OC2CCC3(C)C(CCC45CCC6C7(COC(=O)C7)OC4(O)C6(C)CCC35)C2)OC(C)C1OC1OC(CO)C(OC2OC(CO)C(O)C(O)C2O)C(O)C1O (centres undefined)
activation [1]: 1.53%
Potency [2]: inactive
Potency [3]: inactive

C=C1[C@H]2CC[C@]3(O)[C@@](CC[C@@H]4[C@](C)(C(=O)O)CCC[C@]43C)(C2)[C@H]1OC(=O)/C(C)=C\C
activation [1]: 15.2%
Potency [2]: inactive
Potency [3]: inactive

CCc1cc(CC[C@]2(C3CCCC3)CC(O)=C(Cc3nc4nc(C)cc(C)n4n3)C(=O)O2)cc(CC)n1
activation [1]: -29.5%
Potency [2]: inactive
Potency [3]: inactive

CC(=O)NC(Cc1ccccc1)C(=O)O (centres undefined)
activation [1]: 1.67% and 0%
Potency [2]: inactive
Potency [3]: inactive

O=C(O)[C@H]1Cc2ccccc2CN1
activation [1]: 6.21%
activity change, negative = inhibition [2]: 6.47% [at 5.59 µM]
activity change, negative = inhibition [3]: -14.2% [at 5.59 µM]

O=C1NCc2nc3ccccc3c(=O)n2C1Cc1c[nH]c2ccccc12 (centres undefined)
activation [1]: -7.63%
Potency [2]: inactive
Potency [3]: inactive

COc1c(OC2OC(CO)C(O)C(O)C2O)ccc(O)c1C(=O)OCc1ccccc1O[C@@H]1O[C@H](CO)[C@@H](O)[C@H](O)[C@H]1O (some centres undefined)
activation [1]: 3.82%
Potency [2]: inactive
Potency [3]: inactive

CC1C2=CC(=O)OC2(O)CC2C1CCC1C(C)(C)CCC(O)C21C (centres undefined)
activation [1]: 0.763%
Potency [2]: inactive
Potency [3]: inactive

CC1CCC2C(=CCC(O)C2(C)C)C1(C)Cc1c(O)cc(CO)c(C=O)c1O (centres undefined)
activation [1]: 9.92%
Potency [2]: inactive
Potency [3]: inactive

CC12CCC3c4ccc(OC5OC(C(=O)O)C(O)C(O)C5O)cc4CCC3C1CCC2O (centres undefined)
activation [1]: 11.7%
Potency [2]: inactive
Potency [3]: inactive

Cc1ccc(C)c(NS(=O)(=O)c2cc(C(=O)Nc3ccccc3-c3ccccc3)ccc2C)c1
activation [1]: 1.67%
Potency [2]: inactive
Potency [3]: inactive

CC(=O)N[C@H]1[C@H](O[C@H]2CC[C@@]3(C)C(CC[C@]4(C)C3CC=C3[C@@H]5CC(C)(C)CC[C@]5(C(=O)OC5OCC(O)C(O)C5O)CC[C@]34C)C2(C)C)O[C@H](COC2OC(C)C(O)C(OC3OC(C)C(O)C(O)C3O)C2O)[C@@H](O)[C@@H]1O (some centres undefined)
activation [1]: -26%
Potency [2]: inactive
Potency [3]: inactive

C[C@@H]1O[C@@H](O[C@H]2[C@H](O)[C@@H](O)[C@H](OC3CCC4(C)C5CCC(C)(C(CO)OC6OC(CO)C(O)C(O)C6O)CC5=CCC4C3(C)C)O[C@@H]2CO)[C@H](O)[C@H](O)[C@H]1O (some centres undefined)
activation [1]: -22.9%
Potency [2]: inactive
Potency [3]: inactive

CC(=O)[C@@H]1C[C@H](C(C)(C)O[C@@H]2O[C@H](CO)[C@@H](O)[C@H](O)[C@H]2O)CC[C@@]2(CO)OC(=O)C[C@@H]12
activation [1]: -6.11%
Potency [2]: inactive
Potency [3]: inactive
